Rows were chosen to be rich in hits. Some 3.9% of all compounds tested hit in one or more screens of this group.
S2 tox – Viability Counterscreen for Primary qHTS for Inhibitors of ATXN expression. S2 cells (HEK-293 line with an ATXN2-luciferase reporter) viability, CellTiter-Fluor protease fluorescence, 24 h. actives 0.49% (n = 400,000). AID 651635, 2014. Potency, µM (series often up to 56.7 µM), actives largely listed as cytotoxic; further: nearly all actives have a fitted effect of over 40% in size
HepG2 tox – qHTS for Inhibitors of TGF-b: Cytotox Counterscreen; actives 0.76% (n = 410,000); Potency, µM (titrated, usually from 46.1 µM), actives largely listed as cytotoxic; HepG2 CAGA-GFP viability, ATP luminescence, 18 h; AID 588856, 2011
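CellTiter-Glo luminescence gave cytotoxicity after 18 hours at 37 degrees C. The cells were HepG2 CAGA-GFP in 1% FBS DMEM, stimulated with 500 pg/mL TGF-beta after compound addition. %Activity was normalised to no-cell wells (complete cell-killing) and DMSO (no toxicity), and curves were fitted and classified.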
TGFb inhibitor – qHTS for Inhibitors of TGF-b. HepG2 CAGA-GFP TGF-b/SMAD3 reporter, GFP fluorescence, 18 h; TGF-beta stimulated, 500 pg/mL final. Potency, µM (series often up to 46.1 µM), actives largely listed as inhibitors. actives 1.2% (n = 410,000). AID 588855, 2011; further: nearly all actives have a fitted effect of over 65% in size
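TGF-beta reporter screen: HEPG2 CAGA-GFP, 1% FBS, 500 pg/mL TGF-beta final, 18 h; per-cell GFP summed per well; curves fitted and categorized by class.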
ATXN2 expr inh – Primary qHTS for Inhibitors of ATXN expression. HEK-293 ATXN2-luciferase reporter, luminescence, 24 h. Potency, µM (top dose mostly 57 µM), usual class: inhibitors. actives 0.72% (n = 360,000). AID 1745845, 2022; further: nearly all actives have a fitted effect of over 55% in size
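qHTS (up to 57 uM final) was run with 24 h compound exposure of reporter cells at 37 °C. Each well was multiplexed: SteadyGlo luminescence measured ATXN2-luciferase expression after a fluorogenic Gly-Phe-AFC viability readout (25 uM final).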
HT1080-NT tox – qHTS for induction of synthetic lethality in tumor cells producing 2HG: qHTS for the HT-1080-NT fibrosarcoma cell line. AID 686970, 2013. Potency, µM (highest dose often 46.1 µM), hits mostly cytotoxic. actives 1.6% (n = 360,000). HT-1080-NT fibrosarcoma viability, CellTiter-Glo ATP luminescence, 48 h;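 further: NT is the 2HG producing partner of a matched IDH1 knockdown line; nearly all actives have a fitted effect of over 55% in size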
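Viability by CellTiter-Glo luminescence after 48 h compound exposure at 37C of HT-1080-NT cells (750/well, RPMI, 5% FBS). % activity scaled between DMSO wells and medium-only wells, then curve-fitted and categorized by curve class.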
HT1080 IDH1KD tx – qHTS for induction of synthetic lethality in tumor cells producing 2HG: qHTS for the HT-1080-IDH1KD cell line; actives 2% (n = 360,000); HT-1080 IDH1 knockdown viability, ATP luminescence, 48 h; Potency, µM (top dose mostly 46.1 µM), usual class: cytotoxic; AID 686971, 2013
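Viability of IDH1-knockdown HT-1080 fibrosarcoma cells was assessed by CellTiter-Glo after 48 h at 37 °C with titrated compound; concentration-effect curves were classified by fit quality and response size.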
Large screens that a line does not name were inactive; ! = a repeat was not active. The call rests on the fitted dose curve; in most records, active means well fitted curve in the direction sought with a large enough effect; inconclusive means small, poorly fitted or top-dose-only effect, or another doubt; inactive means no such curve, though single readings can be large; an effect the other way counts as inactive or inconclusive.

COc1ccc(C(=O)Nc2ccc(C)cn2)c(OC)c1	ATXN2 expr inh 3.2µM, HT1080-NT tox inconclusive
COc1ccc(-c2csc(NC(=O)c3ccc(OCC(=O)N4CCOCC4)c(OC)c3)n2)cc1OC	S2 tox inconclusive, ATXN2 expr inh 16µM
CCCc1cc(C(=O)N/N=C/c2ccc(CC)s2)c2ccccc2n1	S2 tox inconclusive, ATXN2 expr inh inconclusive, HT1080-NT tox inconclusive, HT1080 IDH1KD tx 3.66µM
O=C(O)c1ccc2nc(-c3ccccc3)sc2c1	ATXN2 expr inh 8.91µM
CC(C)(C)C1CCC2(CC1)NC(=S)N(c1ccccc1)N2 (stereo not given)	HT1080-NT tox inconclusive, HT1080 IDH1KD tx 5.8µM
c1cncc(OC2CCN(Cc3ccc4c(c3)CN(Cc3ccc5c(c3)OCCO5)CCO4)CC2)c1	none (no result: HepG2 tox, TGFb inhibitor, ATXN2 expr inh, HT1080-NT tox, HT1080 IDH1KD tx)
Cc1nc2cc(NC(=O)[C@@H]3C[C@@H](Sc4ccccn4)CN3Cc3ccccc3)ccc2s1	none (no result: HepG2 tox, TGFb inhibitor, ATXN2 expr inh, HT1080-NT tox, HT1080 IDH1KD tx)
COC(=O)c1ccccc1Nc1ccnc(Cl)n1	HepG2 tox 20µM
C=CCn1c(C)cc(C(=O)Cn2ncc(Cl)c(Cl)c2=O)c1C	S2 tox 35µM, ATXN2 expr inh inconclusive, HT1080-NT tox inconclusive, HT1080 IDH1KD tx 3.3µM
CCOc1cc(/C=C/C(=O)Nc2ccc(C(=O)NCCN(CC)CC)cc2)ccc1OCC(C)C	HepG2 tox 13µM, TGFb inhibitor inconclusive, HT1080-NT tox inconclusive, HT1080 IDH1KD tx inconclusive (no result: S2 tox, ATXN2 expr inh)
CCC(=O)Nc1cc(SCCO)cc([N+](=O)[O-])c1	none
CN(C)c1ccc(/C=C/c2cccc3cc4ccccc4nc23)cc1	HepG2 tox 14µM, TGFb inhibitor 1.6µM (no result: S2 tox, ATXN2 expr inh, HT1080-NT tox, HT1080 IDH1KD tx)
CCCN(CCC)c1nn2c(=O)c(C(=O)NCc3cccc(OC)c3)cnc2s1	TGFb inhibitor inconclusive (no result: S2 tox, ATXN2 expr inh, HT1080-NT tox, HT1080 IDH1KD tx)
O=C(O)/C=C/C(=O)c1ccc2c(c1)CCc1ccccc1-2	S2 tox 7.1µM, HepG2 tox 11µM, TGFb inhibitor inconclusive, ATXN2 expr inh 5.6µM, HT1080-NT tox 18µM, HT1080 IDH1KD tx inconclusive
CC(C)CC(=O)N1C/C=C\C[C@@H](c2ccc(Cl)cc2)N(Cc2ccc(Cl)cc2)C(=O)[C@@H]1Cc1ccccc1	TGFb inhibitor inconclusive (no result: S2 tox, ATXN2 expr inh, HT1080-NT tox, HT1080 IDH1KD tx)
CN1CCN(c2nc(-c3ccccc3)nc(-c3ccc(F)cc3)c2C#N)CC1	none
Cc1ccc2c(c1)CN(CCNC(=O)c1cccc(Cn3cccn3)c1)CC(C)O2 (stereo not given)	none (no result: HepG2 tox, TGFb inhibitor, ATXN2 expr inh, HT1080-NT tox, HT1080 IDH1KD tx)
CCOc1cccc2sc(N(CCCN(C)C)C(=O)c3ccc(S(=O)(=O)N(C)Cc4ccccc4)cc3)nc12	TGFb inhibitor inconclusive, ATXN2 expr inh inconclusive (no result: S2 tox)
CCOc1ccc(C(=O)CCN2CCCCCC2)cc1	HepG2 tox 11µM, TGFb inhibitor inconclusive, HT1080-NT tox inconclusive, HT1080 IDH1KD tx inconclusive
Nc1cc2sc(-c3ccc(C(=O)O)cc3)nc2cc1Cl	HT1080-NT tox inconclusive, HT1080 IDH1KD tx inconclusive (no result: S2 tox)
CCC(C)NCCOCCOc1ccc(Cl)cc1Br (stereo not given)	HT1080-NT tox 20.6µM, HT1080 IDH1KD tx inconclusive
Cc1ccc(NC(=O)CN2C(=O)CCc3ccccc32)cc1C	none (no result: HT1080-NT tox, HT1080 IDH1KD tx)
COc1ccc(C(=O)Cn2c(C(=O)/C=C/c3ccccc3)nc3ccccc32)cc1	S2 tox inconclusive, ATXN2 expr inh 22µM, HT1080-NT tox inconclusive, HT1080 IDH1KD tx inconclusive
O=C(c1ccc2c(c1)OCO2)N(Cc1cc2ccc(F)cc2nc1N1CCC(O)CC1)CC1CCCO1 (stereo not given)	none (no result: HepG2 tox, TGFb inhibitor, ATXN2 expr inh, HT1080-NT tox, HT1080 IDH1KD tx)
c1ccc(C2=NN(c3ccccc3)CC2)cc1	none (no result: S2 tox, ATXN2 expr inh)
O=C(NC[C@@H]1CCCN2CCCC[C@H]12)c1cnn(-c2nccc(-c3ccco3)n2)c1C1CC1	none (no result: HepG2 tox, TGFb inhibitor, ATXN2 expr inh, HT1080-NT tox, HT1080 IDH1KD tx)
CCN(CC)CCNC(C(=O)Nc1cccc(C(C)=O)c1)c1ccccc1 (stereo not given)	HepG2 tox 12.6µM
CC(C)Oc1ccc(C(=O)NC2CCCCC2)cc1	none
O=S(=O)(c1cccc(-c2nc3ccccc3s2)c1)N1CCOCC1	none
COc1ccc(-n2c(SCc3ccccc3F)nc3c([nH]c4ccccc43)c2=O)cc1	none (no result: HT1080-NT tox, HT1080 IDH1KD tx)
Cc1c(N2C(=O)/C(=C/c3ccccc3)SC2=S)c(=O)n(-c2ccccc2)n1C	HT1080-NT tox inconclusive, HT1080 IDH1KD tx inconclusive
COc1ccc(-c2csc(NC(=O)C3CCN(c4ncnc5sc(C)c(C)c45)CC3)n2)cc1OC	ATXN2 expr inh 7.9µM, HT1080-NT tox 5.8µM, HT1080 IDH1KD tx inconclusive
COc1ccc(C(=O)CSc2nc3ccccc3n2CC(=O)c2ccccc2)cc1	S2 tox inconclusive
CCOc1ccccc1CNC(=O)CN1C(=O)CCc2cc(S(=O)(=O)N3CCCCC3)ccc21	none (no result: HT1080-NT tox, HT1080 IDH1KD tx)
Cc1cc(N2CCN(c3nc(-c4ccc([N+](=O)[O-])cc4)cs3)CC2)c2ccccc2n1	HT1080-NT tox 18µM, HT1080 IDH1KD tx inconclusive
Cc1nn(-c2ccccc2)c2c1N(CC(=O)N1CCN(c3ccc(F)cc3)CC1)C(=O)CS2	none (no result: HT1080-NT tox, HT1080 IDH1KD tx)
Cc1cc(C(=O)N/N=C/c2ccc(C)o2)c2ccccc2n1	S2 tox inconclusive, TGFb inhibitor inconclusive, HT1080-NT tox 3.26µM, HT1080 IDH1KD tx inconclusive

Screens from PubChem.
